From PubChem BioAssay AID2283371 (EPA ToxCast)
Records with an inconclusive call do not appear. Active and inactive are the calls of the source. Rule for the calls: active = hit-call score of the fitted dose curve at least 0.9, where 1 is the maximum; inconclusive = response in the unintended direction; inactive = score below 0.9.

The compounds below were run against rat Adenosine Transporter (Adot), Slc29a1 (gene 63997) (UniProt O54698) (assay: NVS_TR_rAdoT: NovaScreen (NVS) Transporter Assay for rat Adenosine Transporter (Adot)).
Sequence of rat Adenosine Transporter (Adot), Slc29a1 (gene 63997) (O54698 whole entry, looked up): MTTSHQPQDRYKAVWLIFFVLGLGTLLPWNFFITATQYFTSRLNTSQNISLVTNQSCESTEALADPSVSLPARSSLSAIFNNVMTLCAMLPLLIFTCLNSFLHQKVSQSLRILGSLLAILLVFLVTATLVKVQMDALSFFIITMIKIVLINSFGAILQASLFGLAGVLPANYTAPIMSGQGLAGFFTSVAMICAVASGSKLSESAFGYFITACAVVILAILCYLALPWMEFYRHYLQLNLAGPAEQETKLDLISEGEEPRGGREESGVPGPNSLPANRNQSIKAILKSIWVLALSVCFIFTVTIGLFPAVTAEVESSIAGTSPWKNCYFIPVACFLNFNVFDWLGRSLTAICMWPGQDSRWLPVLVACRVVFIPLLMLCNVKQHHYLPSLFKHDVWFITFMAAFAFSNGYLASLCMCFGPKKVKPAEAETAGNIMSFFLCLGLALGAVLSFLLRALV
Protocol: NVS_TR_rAdoT is a biochemical, single-readout assay that uses extracted gene-proteins from Rat forebrain membranes in a tissue-based cell-free assay. Measurements were taken 1 hour after chemical dosing in a 48-well plate.NVS_TR_rAdoT is one of one assay component(s) measured or calculated from the NVS_TR_rAdoT assay. It is designed to make measurements of radioligand binding, a form of binding reporter, as detected with scintillation counting signals by Filter-based radiodetection technology.Data from the assay component NVS_TR_rAdoT was analyzed into 1 assay endpoint. This assay endpoint, NVS_TR_rAdoT, was analyzed in the positive analysis fitting direction relative to DMSO as the negative control and baseline of activity. Using a type of binding reporter, loss-of-signal activity can be used to understand changes in the binding as they relate to the gene Slc29a1. Furthermore, this assay endpoint can be referred to as a primary readout, because the performed assay has only produced 1 assay endpoint. To generalize the intended target to other relatable targets, this assay endpoint is annotated to the transporter intended target family, where the subfamily is nucleoside transporter.
Binding assays used specific radioligands (tritiated, iodinated) with non-radioactive competitive displacement ligands in agonist or antagonist protocols (as indicated) and various reference compounds and inhibitors to titrate specific binding to receptors and transporters. Most enzyme assays (CYPs, kinases, phosphatases, proteases, HDACs) used recombinant protein and specific substrates (fluorescence mostly, some colorimetric and radioactive) and inhibitors, followed by a biochemical separation of substrate and product. All assays for the biochemical HTS were initially run in duplicate at a single concentration (10 uM for CYP450 assays and 25 uM for all others). Assay-chemical combinations meeting a pre-defined threshold (e.g., 30% inhibition and other criteria defined below) were then run in singleton concentration-response format with maximum concentration of 20 uM for CYPs and 50 uM for all others. Each assay was run with positive and negative controls, and concurrent controls on every plate. The follow-up (secondary) screen tested active chemical-pairs in concentration series, as well as a few additional assays not tested in the primary screen, some selected negative inactives, and several cases re-run in the concentration series for confirmatory purposes.
S=C1NCCN1 was tested, and the outcome was “inactive”. In the case of COc1ccc2cc(S(=O)(=O)N[C@H](CC(=O)N[C@H](Cc3ccc(CN4[C@H](C)CCC[C@@H]4C)cc3)C(=O)N(C)C(C)C)c3ccc4c(c3)OCO4)ccc2c1, the AC50 is reported as 7.85 µM (active). With Oc1ccc(Cl)cc1Cl the outcome was “inactive”. CCCCC(CC)COC(=O)c1ccc(C(=O)OCC(CC)CCCC)c(C(=O)OCC(CC)CCCC)c1 (configuration not stated) was tested, and the outcome was “inactive”. For Cc1oc(-c2ccccc2)nc1CCOc1cccc2c1ccn2CCC(=O)O, the outcome was “inactive”. With Cn1c(=O)c2c(ncn2C)n(C)c1=O the outcome was “inactive”. CC[C@H]1OC(=O)[C@H](C)[C@@H](O[C@H]2C[C@@](C)(OC)[C@@H](O)[C@H](C)O2)[C@H](C)[C@@H](O[C@@H]2O[C@H](C)C[C@H](N(C)C)[C@H]2O)[C@](C)(O)C[C@@H](C)C(=O)[C@H](C)[C@@H](O)[C@]1(C)O was tested, and the AC50 was 6.47 µM (active). For O=C(O)C(F)(F)C(F)(F)C(F)(F)C(F)(F)C(F)(F)C(F)(F)C(F)(F)F, the outcome was “inactive”. For O=S(=O)(O)C(F)(F)C(F)(F)C(F)(F)C(F)(F)C(F)(F)C(F)(F)C(F)(F)C(F)(F)F, the outcome was “inactive”. With COc1cc2c(c(OC)c1OC)-c1ccc(OC)c(=O)cc1[C@@H](NC(C)=O)CC2 the outcome was “inactive”. CCOP(=S)(Oc1ccc([N+](=O)[O-])cc1)c1ccccc1 (configuration not stated) was tested, and the outcome was “inactive”. In the case of S=C(S)NCCNC(=S)S.[Mn+2].[S-]C([S-])=NCCN=C([S-])[S-].[Zn+2], the outcome is reported as “inactive”.
